# According to ChEMBL document CHEMBL1961873, “Compounds: GSK PKIS; Assays: Nanosyn kinase panel” (2012):
# Where “and” joins values, the source holds several entries; their conditions need not be identical. Equal values may be shown once.
# Target: T1, Tyrosine-protein kinase JAK3 (Homo sapiens) (UniProt P52333)
# T1 sequence (whole entry): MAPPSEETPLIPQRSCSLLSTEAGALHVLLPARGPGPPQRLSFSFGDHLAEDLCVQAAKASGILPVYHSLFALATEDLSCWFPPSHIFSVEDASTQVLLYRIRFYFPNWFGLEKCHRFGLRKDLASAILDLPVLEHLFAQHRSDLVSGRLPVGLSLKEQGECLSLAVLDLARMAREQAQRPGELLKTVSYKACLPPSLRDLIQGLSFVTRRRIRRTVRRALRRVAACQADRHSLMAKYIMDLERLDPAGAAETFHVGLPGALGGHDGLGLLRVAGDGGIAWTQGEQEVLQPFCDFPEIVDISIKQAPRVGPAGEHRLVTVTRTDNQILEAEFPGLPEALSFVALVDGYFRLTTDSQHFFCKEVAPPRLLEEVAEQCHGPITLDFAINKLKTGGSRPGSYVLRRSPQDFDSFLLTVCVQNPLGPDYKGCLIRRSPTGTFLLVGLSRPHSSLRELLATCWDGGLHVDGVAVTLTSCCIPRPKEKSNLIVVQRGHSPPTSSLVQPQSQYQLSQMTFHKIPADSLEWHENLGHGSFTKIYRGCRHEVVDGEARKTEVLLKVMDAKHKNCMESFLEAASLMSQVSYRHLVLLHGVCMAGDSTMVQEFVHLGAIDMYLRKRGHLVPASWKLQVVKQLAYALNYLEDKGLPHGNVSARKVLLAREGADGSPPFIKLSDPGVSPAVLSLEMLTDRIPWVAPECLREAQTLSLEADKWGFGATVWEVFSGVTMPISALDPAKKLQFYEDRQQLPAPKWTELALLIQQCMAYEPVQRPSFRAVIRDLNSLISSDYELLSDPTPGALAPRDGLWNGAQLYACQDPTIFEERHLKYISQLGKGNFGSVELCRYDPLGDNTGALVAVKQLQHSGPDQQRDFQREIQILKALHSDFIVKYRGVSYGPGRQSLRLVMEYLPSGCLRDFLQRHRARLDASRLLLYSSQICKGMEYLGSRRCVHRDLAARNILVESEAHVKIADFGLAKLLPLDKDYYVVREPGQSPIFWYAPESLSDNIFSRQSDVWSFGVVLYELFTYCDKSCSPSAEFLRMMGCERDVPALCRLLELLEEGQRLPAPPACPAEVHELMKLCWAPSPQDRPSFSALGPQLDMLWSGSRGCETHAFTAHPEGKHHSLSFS
# Details: at 1 µM
row,SMILES,inhibition
1,O=C(O[C@H]1CN[C@H](C#Cc2cc3ncnc(Nc4ccc5c(cnn5Cc5ccccc5)c4)c3s2)C1)N1CCOCC1,1.24%
2,COc1ccc(Nc2ncc(-c3ccccc3)o2)cc1OC,10.7%
3,COc1cc(N2CCN(C(C)C)CC2)ccc1Nc1nc(Nc2cccc(F)c2C(=O)O)c2cc[nH]c2n1,0.51%
4,COc1ccccc1-c1cc(/C=C2\C(=O)Nc3ncc(Br)cc32)cc(Br)c1O,5.39%
5,FC(F)(F)CNc1nccc(-c2cnn3ncccc23)n1,-1.63%
6,CN1CCC(n2cnc(-c3ccc(F)cc3)c2-c2ccnc(NCCO)n2)CC1,-0.11%
7,CS(=O)(=O)CCNCc1ccc(-c2ccc3ncnc(Nc4ccc(OCc5cccc(C(F)(F)F)c5)cc4)c3c2)o1,0.32%
8,COc1c(C(N)=O)cc(-c2ccc(Cl)cc2)cc1-c1ccc(S(N)(=O)=O)cc1,-0.75%
9,Cc1nnc(-c2cccc(-c3ccc(C(=O)NCC4CC4)cc3)c2)o1,0.46%
10,O=C(O[C@H]1CN[C@H](C#Cc2cc3ncnc(Nc4ccc5c(ccn5Cc5cc(F)ccc5F)c4)c3s2)C1)N1CCOCC1,0.4%
11,CS(=O)(=O)Nc1ccc(-c2ccc3c(NC(=O)C4CC4)n[nH]c3c2)cc1,1.11%
12,CN1CCC(C(=O)Nc2n[nH]c3nc(-c4ccc(O)cc4)c(Br)cc23)CC1,-2.24% and 0.59%
13,O=C(O[C@H]1CN[C@H](C#Cc2cc3ncnc(Nc4ccc(OCc5cccc(F)c5)c(Cl)c4)c3s2)C1)N1CCOCC1,-2.5%
14,CCCNc1cccc(-n2ncc3c(N/N=C/c4ccncc4)ncnc32)c1,8.21%
15,COc1cccc(Nc2nccc(-c3cnn4ncccc34)n2)c1,44.2%
16,N#Cc1ccc2c(-c3ccnc(NC4CC4)n3)c(-c3ccc(F)cc3)nn2c1,-1.11%

row,SMILES,inhibition
1,CNC(=O)c1ncccc1Nc1nc(Nc2cc3c(cc2OC)CCCN3C(=O)CN(C)C)nc2[nH]ccc12,0.89%
2,CC1(C)CC(n2cnc(-c3ccc(F)cc3)c2-c2ccnc(N)n2)CC(C)(C)N1,-0.6%
3,COc1ccc2ncn(-c3cc(O[C@H](C)c4ccccc4C(F)(F)F)c(C(N)=O)s3)c2c1,6.44%
4,CC(C)c1ccc(-c2cc(-c3c[nH]nc3-c3ccccn3)ccn2)cc1,0.8%
5,CN1CCN(Cc2ccc(-c3cc4ncnc(Nc5ccc(OCc6cccc(F)c6)c(Cl)c5)c4s3)o2)CC1,-1.79% and -0.23%
6,NS(=O)(=O)c1ccc(N/N=C2\C(=O)Nc3cccc(CCc4ccncc4)c32)cc1,5.91%
7,N#Cc1cccc(Nc2ncc(-c3ccccc3)o2)c1,-0.94%
8,CNC(=O)c1cncc(/C=C/c2ccccc2C)c1,0.49%
9,Nc1ncnc2occ(-c3ccc(NC(=O)Nc4cc(C(F)(F)F)ccc4F)cc3)c12,1.36% and 1%
10,Cc1cc(O)cc(C)c1/C=C/c1cncc(C(=O)OC(C)(C)C)c1,6.16%
11,COc1ccc(-c2nn3ncccc3c2-c2ccnc(Nc3ccc(F)c(F)c3)n2)cc1,0.8%
12,O=C(Nc1n[nH]c2nnc(-c3cccnc3)cc12)C1CC1,0.02%
13,c1ccc(-c2n[nH]cc2-c2ccnc(-c3ccc(OCCn4ccnc4)cc3)c2)nc1,4.76%
14,CS(=O)(=O)Nc1ccc(-c2cc(-c3ccccc3)cc(C(N)=O)c2N)cc1,0.58%
15,OCCCNc1nccc(-c2c(-c3ccc(F)cc3)nn3cc(C(F)(F)F)ccc23)n1,1.33%

# Target: Vascular endothelial growth factor receptor 2 (Homo sapiens) (UniProt P35968)
# Details: at 0.1 µM
# Sequence of Vascular endothelial growth factor receptor 2 (Homo sapiens) (P35968 whole entry): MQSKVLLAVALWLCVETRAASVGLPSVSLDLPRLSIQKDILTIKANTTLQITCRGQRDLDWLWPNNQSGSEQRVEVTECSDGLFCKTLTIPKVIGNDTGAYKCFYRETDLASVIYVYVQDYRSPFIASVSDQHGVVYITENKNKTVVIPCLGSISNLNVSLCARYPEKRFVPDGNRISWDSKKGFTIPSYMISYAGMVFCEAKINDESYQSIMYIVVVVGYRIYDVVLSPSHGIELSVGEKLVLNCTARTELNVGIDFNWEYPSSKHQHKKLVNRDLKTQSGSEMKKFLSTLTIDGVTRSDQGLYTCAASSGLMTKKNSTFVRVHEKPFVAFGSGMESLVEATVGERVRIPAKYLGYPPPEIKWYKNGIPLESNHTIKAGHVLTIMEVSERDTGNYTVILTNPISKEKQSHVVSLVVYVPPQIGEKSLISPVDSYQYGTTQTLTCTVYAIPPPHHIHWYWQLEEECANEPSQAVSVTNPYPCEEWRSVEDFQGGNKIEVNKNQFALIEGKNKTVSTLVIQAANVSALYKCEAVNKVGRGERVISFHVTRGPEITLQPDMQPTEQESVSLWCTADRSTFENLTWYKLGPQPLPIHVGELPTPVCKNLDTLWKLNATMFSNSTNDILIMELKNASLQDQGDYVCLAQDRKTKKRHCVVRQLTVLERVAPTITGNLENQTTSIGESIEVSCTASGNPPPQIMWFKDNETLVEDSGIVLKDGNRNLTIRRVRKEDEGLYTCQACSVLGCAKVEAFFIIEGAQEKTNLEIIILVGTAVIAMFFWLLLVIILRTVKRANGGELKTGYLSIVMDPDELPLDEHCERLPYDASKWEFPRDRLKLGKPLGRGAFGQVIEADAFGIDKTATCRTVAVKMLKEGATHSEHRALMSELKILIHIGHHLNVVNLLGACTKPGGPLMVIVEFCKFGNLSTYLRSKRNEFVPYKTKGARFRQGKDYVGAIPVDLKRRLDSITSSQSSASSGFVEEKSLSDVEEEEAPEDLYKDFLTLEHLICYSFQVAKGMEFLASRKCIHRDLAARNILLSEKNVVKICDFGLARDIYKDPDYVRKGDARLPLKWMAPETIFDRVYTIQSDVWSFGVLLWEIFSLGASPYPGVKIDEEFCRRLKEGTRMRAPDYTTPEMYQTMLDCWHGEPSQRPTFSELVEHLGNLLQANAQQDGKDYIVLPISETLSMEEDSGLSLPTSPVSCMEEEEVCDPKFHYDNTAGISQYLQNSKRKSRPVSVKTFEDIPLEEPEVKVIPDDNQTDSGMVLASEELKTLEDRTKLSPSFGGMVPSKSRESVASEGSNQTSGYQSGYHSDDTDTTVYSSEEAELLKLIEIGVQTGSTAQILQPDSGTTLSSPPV
row,SMILES,inhibition
1,O=C(O[C@H]1CN[C@H](C#Cc2cc3ncnc(Nc4ccc5c(cnn5Cc5ccccc5)c4)c3s2)C1)N1CCOCC1,-0.01%
2,COc1ccc(Nc2ncc(-c3ccccc3)o2)cc1OC,10.6%
3,COc1cc(N2CCN(C(C)C)CC2)ccc1Nc1nc(Nc2cccc(F)c2C(=O)O)c2cc[nH]c2n1,4.67%
4,COc1ccccc1-c1cc(/C=C2\C(=O)Nc3ncc(Br)cc32)cc(Br)c1O,6.49%
5,FC(F)(F)CNc1nccc(-c2cnn3ncccc23)n1,2.14%
6,CN1CCC(n2cnc(-c3ccc(F)cc3)c2-c2ccnc(NCCO)n2)CC1,5.3%
7,CS(=O)(=O)CCNCc1ccc(-c2ccc3ncnc(Nc4ccc(OCc5cccc(C(F)(F)F)c5)cc4)c3c2)o1,5.19%
8,COc1c(C(N)=O)cc(-c2ccc(Cl)cc2)cc1-c1ccc(S(N)(=O)=O)cc1,6.96%
9,Cc1nnc(-c2cccc(-c3ccc(C(=O)NCC4CC4)cc3)c2)o1,6.85%
10,O=C(O[C@H]1CN[C@H](C#Cc2cc3ncnc(Nc4ccc5c(ccn5Cc5cc(F)ccc5F)c4)c3s2)C1)N1CCOCC1,3.78%
11,CS(=O)(=O)Nc1ccc(-c2ccc3c(NC(=O)C4CC4)n[nH]c3c2)cc1,4.26%
12,CN1CCC(C(=O)Nc2n[nH]c3nc(-c4ccc(O)cc4)c(Br)cc23)CC1,7.52% and 6.12%
13,O=C(O[C@H]1CN[C@H](C#Cc2cc3ncnc(Nc4ccc(OCc5cccc(F)c5)c(Cl)c4)c3s2)C1)N1CCOCC1,2.63%
14,CCCNc1cccc(-n2ncc3c(N/N=C/c4ccncc4)ncnc32)c1,17.3%
15,COc1cccc(Nc2nccc(-c3cnn4ncccc34)n2)c1,9.69%
16,N#Cc1ccc2c(-c3ccnc(NC4CC4)n3)c(-c3ccc(F)cc3)nn2c1,1.86%

row,SMILES,inhibition
1,CNC(=O)c1ncccc1Nc1nc(Nc2cc3c(cc2OC)CCCN3C(=O)CN(C)C)nc2[nH]ccc12,4.97%
2,CC1(C)CC(n2cnc(-c3ccc(F)cc3)c2-c2ccnc(N)n2)CC(C)(C)N1,-0.9%
3,COc1ccc2ncn(-c3cc(O[C@H](C)c4ccccc4C(F)(F)F)c(C(N)=O)s3)c2c1,2.92%
4,CC(C)c1ccc(-c2cc(-c3c[nH]nc3-c3ccccn3)ccn2)cc1,9.43%
5,CN1CCN(Cc2ccc(-c3cc4ncnc(Nc5ccc(OCc6cccc(F)c6)c(Cl)c5)c4s3)o2)CC1,7.34% and 7.83%
6,NS(=O)(=O)c1ccc(N/N=C2\C(=O)Nc3cccc(CCc4ccncc4)c32)cc1,19.6%
7,N#Cc1cccc(Nc2ncc(-c3ccccc3)o2)c1,3.11%
8,CNC(=O)c1cncc(/C=C/c2ccccc2C)c1,4.29%
9,Nc1ncnc2occ(-c3ccc(NC(=O)Nc4cc(C(F)(F)F)ccc4F)cc3)c12,63.8% and 54%
10,Cc1cc(O)cc(C)c1/C=C/c1cncc(C(=O)OC(C)(C)C)c1,4.17%
11,COc1ccc(-c2nn3ncccc3c2-c2ccnc(Nc3ccc(F)c(F)c3)n2)cc1,6.9%
12,O=C(Nc1n[nH]c2nnc(-c3cccnc3)cc12)C1CC1,-0.85%
13,c1ccc(-c2n[nH]cc2-c2ccnc(-c3ccc(OCCn4ccnc4)cc3)c2)nc1,19.9%
14,CS(=O)(=O)Nc1ccc(-c2cc(-c3ccccc3)cc(C(N)=O)c2N)cc1,1.74%
15,OCCCNc1nccc(-c2c(-c3ccc(F)cc3)nn3cc(C(F)(F)F)ccc23)n1,4.84%
